The values below come from PubChem BioAssay (NCATS).

The structures appear in SMILES notation. “And” between values parts separate entries of the source, which are not always exact repeats. Equal values may be shown once. Results filed as inconclusive are left out. The source made the active and inactive calls. Unless noted, calls follow the shape of the dose curve; as a rule, active = well fitted curve in the direction sought with a large enough effect; inconclusive = small, poorly fitted or top-dose-only effect, or another doubt; inactive = no such curve, though single readings can be large; an effect the other way counts as inactive or inconclusive.

Experiment [1] concerns the target Thioredoxin reductase 1, cytoplasmic (Rattus norvegicus) (UniProt O89049). Kind of experiment: qHTS Assay for Substrates of Mammalian Selenoprotein Thioredoxin Reductase 1 (TrxR1) (AID 488772).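 Also: series mostly up to about 57 µM; 0% is about no effect; a drop in NADPH fluorescence below the no-compound background marks a TrxR1 substrate.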 The method, boiled down: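 In this dual-purpose format, potential substrates are identified from the first fluorescence read after selenite addition, not from the 8-minute delta. Rat enzyme is preincubated with NADPH and then with compound at ~22 deg C.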
On the technique in general: qHTS replaces the single test concentration by a dilution series.

For experiment [2] the target is unchanged. Kind of experiment: qHTS Assay for Inhibitors of Mammalian Selenoprotein Thioredoxin Reductase 1 (TrxR1) (AID 488773). Also: nearly all actives have a fitted effect of over 40% in size. Also: potency is read from the fitted curve at half-maximal effect. Particulars: Potency: inhibition. The method, boiled down: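 Inhibition is scored from the loss of NADPH fluorescence between first and last reads of an 8-min kinetic run. Selenite (400 uM) was the substrate, added after 15 min compound preincubation at room temperature.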

In experiment [3] the target is Methanococcus maripaludis chaperonin (MmCpn) (UniProt Q6LX38). Kind of experiment: High-Throughput Screening for Modulators of Cytosolic Chaperonin Activity: MmCpn Primary Screen (AID 488978).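 Also: 50 nM MmCpn enzyme hydrolysing 30 µM ATP at 37 °C; 0% is about no effect.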 The method, boiled down:
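MmCpn (50 nM final) was preincubated with compound 5 min at RT, then 30 uM ATP (final) was added and the reaction ran 10 min at 37C. ADP produced was detected by Transcreener HTRF (ex 320 nm; em 590/665 nm).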

Experiment [4] addresses D(1A) dopamine receptor (Homo sapiens) (UniProt P21728). Kind of experiment: HTS Assay for Allosteric Agonists of the Human D1 Dopamine Receptor: Primary Screen for Potentiators (AID 488982). Also: 0% is about no effect. The method, boiled down: (§1)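 Calcium flux in an inducible, force-coupled HEK293 Trex D1 line (overnight at 30 C): agonist mode is the 180 s kinetic read after compound; potentiator mode is the following 180 s read after dopamine at EC20.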

Experiment [5] in a line: qHTS for Inhibitors of Cell Surface uPA Generation: Validation Assay (AID 493164).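 Also: RAW 264.7 macrophage cells exposed to compound for 18 h; 0% is about no effect.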 In a few lines: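 Compounds are titrated over seven points (2.45 nM–38.3 uM final) onto pre-plated RAW 264.7 cells and incubated for 18 h. Retained intracellular ATP, measured with ATP-Lite, indicates blocked lethal factor entry.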
Experiment [6] can be described thus: Validation screen for small molecules that induce DNA re-replication in SW480 colon adenocarcinoma cells (AID 504364). Also: 0% is about no effect. The method, boiled down: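 Read-out: total Hoechst intensity of nuclei by fluorescence scanning imager; hits raise the fraction of nuclei with elevated DNA content. Cells received compound for 48 hr at 37 C before a 40 min stain.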
Experiment [7] concerns the target Peptidyl-prolyl cis-trans isomerase NIMA-interacting 1 (Homo sapiens) (UniProt Q13526). Kind of experiment: qHTS Validation Assay to Find Inhibitors of Pin1 (AID 504536; active = well fitted inhibition curve with a large enough effect in the polarisation, with a control signal flat, not every such curve was filed as active; the % refers to the polarisation;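 also: 0% = full Pin1 enzyme wells and -100% = no-enzyme wells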). The method, boiled down: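 Fluorescence polarization competition: compounds (titration) displace HiFluor-488-labeled Pin1-1b peptide from Pin1 (0.3 uM final) in pH 7.5 HEPES buffer with DTT, 10 min at room temperature; %Activity normalized to no-enzyme wells, curves fitted.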

Experiment [8] concerns the target Phosphoglycerate kinase, glycosomal (Trypanosoma brucei brucei) (UniProt P07378). Kind of experiment: qHTS Validation Assay to Find Inhibitors of Phosphoglycerate Kinase (AID 504547).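 Also: control wells lack PGK and mark full inhibition.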 In a few lines: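 Luminescence end-point (Kinase-Glo Plus, 10 min) after a 60 min room-temperature coupled reaction. GAPDH at 100nM final supplies 1,3-BPG to PGK. Buffer: 100mM TEA pH 7.6, 5mM MgCl2, 0.01% Tween-20. Wells lacking PGK served as controls.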

In experiment [9] the target is phosphoglycerate mutase (Leishmania major) (UniProt Q4Q090). Kind of experiment: qHTS Validation Assay to Find Inhibitors of Phosphoglycerate Mutase (AID 504548).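 Also: end-point luminescence from Kinase-GloPlus after the PGAM reaction; series mostly up to about 58 µM; % is scaled to controls: 0 for no effect and ±100 for the full control effect.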 Particulars: Potency: inhibition qHTS. The method, boiled down:
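L. major PGAM (1.25nM final) was added to substrate buffer and pinned compound, incubated 45 minutes at room temperature, then Kinase-GloPlus added; luminescence read after 10 minutes. Buffer: 100 mM TEA pH 7.6, 5 mM MgCl2, 0.01% Tween-20.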

A short description of experiment [10]: Quantitative high throughput screen for delayed death inhibitors of the malarial parasite plastid, 48 hour incubation (AID 488752). Also: % is scaled to controls: 0 for no effect and ±100 for the full control effect; nearly all actives have a fitted effect of over 65% in size. In a few lines: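 Luciferase-expressing P. falciparum in RBCs, 2% Hct, 0.1% parasitemia final; RPMI 1640 + 0.5% Albumax; 48 h, 37 C, 5% CO2; luminescence readout, signal drop = growth inhibition.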
The target of experiment [11] is Flap endonuclease 1 (Homo sapiens) (UniProt P39748). Kind of experiment: qHTS Validation Assay for the Inhibitors of Human Flap endonuclease 1 (FEN1) (AID 488816). Also: potency is read from the fitted curve at half-maximal effect. The method, boiled down:
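qHTS format: compounds and 10 nM FEN1 incubated 15 min at room temperature before adding 50 nM substrate. Cleavage followed by reads at 0 and 15 min; normalized data fitted to a four-parameter Hill curve.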

The target of experiment [12] is M-phase phosphoprotein 8 (Homo sapiens) (UniProt Q99549). Kind of experiment: qHTS Validation Assay for Inhibitors for MPP8 Chromodomain Interactions with Methylated Histone Tails (AID 488949). Also: nearly all actives have a fitted effect of over 55% in size. Also: potency is read from the fitted curve at half-maximal effect. The method, boiled down:
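MPP8 (50 nM) was preincubated with biotinylated H3(1-18)K9me3 peptide (50 nM) in PBS pH 7.4, 0.01% Tween-20 for 30 min at room temperature, then with compounds for 30 min; binding was detected by AlphaScreen.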

The target in experiment [13] is Chromobox protein homolog 1 (Homo sapiens) (UniProt P83916). Kind of experiment: qHTS Validation Assay for Inhibitors of HP1-beta Chromodomain Interactions with Methylated Histone Tails (AID 488953). Also: nearly all actives have a fitted effect of over 50% in size. Also: potency is read from the fitted curve at half-maximal effect. The method, boiled down:
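AlphaScreen proximity readout: streptavidin donor and Ni-chelate acceptor beads, 10 ug/mL final, 30 min dark, RT. Complex of 50 nM HP1-beta and 50 nM b-H3(1-18)K9me3 formed 30 min, then compound-treated 30 min; PBS pH 7.4/0.01% Tween-20.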

The target in experiment [14] is Transient receptor potential cation channel subfamily V member 1 (Homo sapiens) (UniProt Q8NER1). Kind of experiment: HTS Assay for Compounds that Act as Enhancers of the Vanilloid Receptor 1 (AID 488979). Also: 0% is about no effect. The method, boiled down:
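Calcium influx kinetics via Fluo-8 (480/520 nm) in TRPV1-expressing cells, 2000/well cultured overnight at 35.5C. Compound-alone read 3 min (agonist phase), followed by EC20 capsaicin challenge for 2 min (enhancer phase).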

The target of experiment [15] is ATP-dependent 6-phosphofructokinase (Trypanosoma brucei brucei) (UniProt O15648). Kind of experiment: qHTS Assay to Find Inhibitors of T. brucei phosphofructokinase: hit validation (AID 492961).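 Also: luminescence reports ADP formed as PFK phosphorylates fructose-6-phosphate with ATP; series mostly up to about 51 µM; % is scaled to controls: 0 for no effect and ±100 for the full control effect.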 In a few lines: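 ADP-Glo luminescence read-out of ADP formed by 1.25 nM PFK from 0.1 mM ATP and 0.5 mM F6P (TEA pH 8.0, 45 min, RT). Compounds titrated; activity normalized to no-enzyme and full-enzyme controls.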

Experiment [16] has as its target Thyrotropin-releasing hormone receptor (Homo sapiens) (UniProt P34981). Kind of experiment: qHTS for Small Molecule Agonists and Allosteric Enhancers of Human TRH Receptor: Validation Screen for Agonists (AID 493127;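 active = calcium activation more than 3 SD above the typical response in the agonist read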;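 also: intracellular calcium rise by fluo-8 fluorescence before TRH EC20 addition; 0% is about no effect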). Particulars: TRH receptor agonist cell assay; at 2 µM; stronger effect = higher value. In a few lines: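 Read-out: intracellular calcium release measured kinetically by FDSS (fluo-8, ex 480/em 530 nm), 1 reading/s after a 10-cycle baseline. TRHR cells, 2000/well, cultured 18 h at 33.5C, dye-loaded at room temp. Compound-evoked positive calcium signal flags agonists.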

A short description of experiment [17]: Nrf2 qHTS screen for inhibitors: Validation (AID 493153; active = well fitted inhibition curve with a large enough effect in the main read-out, with a control signal flat, not every such curve was filed as active). Particulars: Potency: luciferase luminescence; viability change: measured here: cytotoxicity max response. In a few lines:
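Concentration-response test in A549 ARE_Fluc reporter cells (5% FBS OPTI-MEM), compound exposure 18-24 h at 37°C, 5% CO2. Cell viability measured first by CellTiter-Fluor fluorescence; ARE-driven luciferase luminescence then measured as Nrf2 activity.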

The target in experiment [18] is Ubiquitin carboxyl-terminal hydrolase 1 (Homo sapiens) (UniProt O94782). Kind of experiment: Inhibitors of USP1/UAF1: Pilot qHTS (AID 504865).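 Also: rhodamine fluorescence freed from ubiquitin-rhodamine substrate followed over time; top concentration of the series differs between compounds; % is scaled to controls: 0 for no effect and ±100 for the full control effect; nearly all actives have a fitted effect of over 35% in size.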 In a few lines: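 USP1/UAF1 complex (1nM) preincubated with compound 15 min at room temperature, then Ub-Rho substrate (150nM final) added. Fluorescence read kinetically at 480/540 nm, 6 reads every 60 seconds. Buffer: 50mM HEPES pH 7.8, 0.5mM EDTA, 0.1 mg/ml BSA, 1mM TCEP, 0.01% Tween-20.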
Sequence of Ubiquitin carboxyl-terminal hydrolase 1 (Homo sapiens) (O94782 whole entry, looked up): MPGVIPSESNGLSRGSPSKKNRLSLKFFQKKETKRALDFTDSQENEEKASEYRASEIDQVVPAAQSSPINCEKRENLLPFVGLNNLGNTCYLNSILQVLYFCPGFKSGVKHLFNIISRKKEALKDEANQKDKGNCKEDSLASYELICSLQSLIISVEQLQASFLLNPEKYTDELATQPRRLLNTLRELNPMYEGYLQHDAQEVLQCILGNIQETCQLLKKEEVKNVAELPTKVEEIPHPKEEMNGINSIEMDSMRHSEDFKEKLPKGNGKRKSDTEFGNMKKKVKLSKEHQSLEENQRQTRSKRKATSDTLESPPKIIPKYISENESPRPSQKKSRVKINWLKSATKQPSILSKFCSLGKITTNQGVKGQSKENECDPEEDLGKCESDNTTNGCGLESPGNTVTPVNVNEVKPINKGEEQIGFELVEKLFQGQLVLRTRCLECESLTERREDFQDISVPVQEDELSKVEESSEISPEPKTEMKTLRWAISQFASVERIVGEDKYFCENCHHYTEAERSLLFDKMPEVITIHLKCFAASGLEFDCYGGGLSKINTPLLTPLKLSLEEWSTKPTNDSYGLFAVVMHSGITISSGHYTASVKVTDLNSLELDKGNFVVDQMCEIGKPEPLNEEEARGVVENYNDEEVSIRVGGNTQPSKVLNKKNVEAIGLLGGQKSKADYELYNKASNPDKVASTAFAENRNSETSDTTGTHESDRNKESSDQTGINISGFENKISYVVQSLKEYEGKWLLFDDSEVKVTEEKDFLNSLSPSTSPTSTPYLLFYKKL

Experiment [19] has as its target D(1A) dopamine receptor (Homo sapiens) (UniProt P21728). Kind of experiment: HTS Assay for Allosteric Agonists of the Human D1 Dopamine Receptor: Primary Screen for Agonists (AID 488981). Also: 0% is about no effect. The method, boiled down:
as §1

Experiment [20] has the same target. Kind of experiment: HTS Assay for Allosteric Agonists of the Human D1 Dopamine Receptor: Primary Screen for Antagonists (AID 488983).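 Also: calcium flux response to an EC80 dopamine challenge measured with no-wash dye; % is scaled to controls: 0 for no effect and ±100 for the full control effect; nearly all actives have a fitted effect of over 65% in size.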 The method, boiled down:
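Calcium flux readout, no-wash dye, inducible HEK293 T-REx D1 line (force-coupled). Compound added after 10 s baseline, 180 s kinetic read; then dopamine at EC80, further 180 s read.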

Sequence of Transient receptor potential cation channel subfamily V member 1 (Homo sapiens) (Q8NER1 whole entry, looked up): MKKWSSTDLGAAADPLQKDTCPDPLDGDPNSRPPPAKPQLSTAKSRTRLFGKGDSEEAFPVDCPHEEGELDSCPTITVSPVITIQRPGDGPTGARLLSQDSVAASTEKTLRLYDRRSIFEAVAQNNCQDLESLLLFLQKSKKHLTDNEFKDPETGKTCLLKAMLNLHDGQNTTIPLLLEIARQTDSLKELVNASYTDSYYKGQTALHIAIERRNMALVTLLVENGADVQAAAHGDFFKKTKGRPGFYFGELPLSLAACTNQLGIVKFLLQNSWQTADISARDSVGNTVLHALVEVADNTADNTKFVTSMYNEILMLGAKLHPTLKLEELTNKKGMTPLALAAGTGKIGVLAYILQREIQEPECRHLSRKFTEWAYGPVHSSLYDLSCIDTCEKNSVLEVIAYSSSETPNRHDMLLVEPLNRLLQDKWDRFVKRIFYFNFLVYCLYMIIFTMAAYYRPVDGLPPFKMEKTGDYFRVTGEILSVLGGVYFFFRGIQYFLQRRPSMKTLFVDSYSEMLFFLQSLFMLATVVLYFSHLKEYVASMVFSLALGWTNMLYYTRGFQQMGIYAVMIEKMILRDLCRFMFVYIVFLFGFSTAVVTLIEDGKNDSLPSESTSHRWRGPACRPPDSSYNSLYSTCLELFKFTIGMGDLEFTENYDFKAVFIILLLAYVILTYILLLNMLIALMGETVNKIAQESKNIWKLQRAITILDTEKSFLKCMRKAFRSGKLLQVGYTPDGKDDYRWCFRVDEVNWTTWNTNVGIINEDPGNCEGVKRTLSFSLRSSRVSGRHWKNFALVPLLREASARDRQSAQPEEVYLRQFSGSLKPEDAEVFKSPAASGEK
Sequence of Chromobox protein homolog 1 (Homo sapiens) (P83916 whole entry, looked up): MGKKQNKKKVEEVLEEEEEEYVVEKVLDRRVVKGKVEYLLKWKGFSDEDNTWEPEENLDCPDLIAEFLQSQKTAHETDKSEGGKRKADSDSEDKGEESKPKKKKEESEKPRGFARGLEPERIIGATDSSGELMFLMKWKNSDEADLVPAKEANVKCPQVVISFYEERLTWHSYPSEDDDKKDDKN
Sequence of D(1A) dopamine receptor (Homo sapiens) (P21728 whole entry, looked up): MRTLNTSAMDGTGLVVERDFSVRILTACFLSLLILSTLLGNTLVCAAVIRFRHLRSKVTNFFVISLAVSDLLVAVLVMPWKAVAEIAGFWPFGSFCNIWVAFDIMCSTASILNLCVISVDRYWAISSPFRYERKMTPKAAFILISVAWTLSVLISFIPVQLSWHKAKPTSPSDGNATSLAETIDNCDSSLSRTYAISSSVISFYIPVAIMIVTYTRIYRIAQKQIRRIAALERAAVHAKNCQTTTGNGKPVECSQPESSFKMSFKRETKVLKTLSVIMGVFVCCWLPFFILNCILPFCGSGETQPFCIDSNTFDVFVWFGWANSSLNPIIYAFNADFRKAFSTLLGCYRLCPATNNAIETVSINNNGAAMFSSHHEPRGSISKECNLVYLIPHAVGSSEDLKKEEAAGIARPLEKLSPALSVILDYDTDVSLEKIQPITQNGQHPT
Sequence of phosphoglycerate mutase (Leishmania major) (Q4Q090 1-553): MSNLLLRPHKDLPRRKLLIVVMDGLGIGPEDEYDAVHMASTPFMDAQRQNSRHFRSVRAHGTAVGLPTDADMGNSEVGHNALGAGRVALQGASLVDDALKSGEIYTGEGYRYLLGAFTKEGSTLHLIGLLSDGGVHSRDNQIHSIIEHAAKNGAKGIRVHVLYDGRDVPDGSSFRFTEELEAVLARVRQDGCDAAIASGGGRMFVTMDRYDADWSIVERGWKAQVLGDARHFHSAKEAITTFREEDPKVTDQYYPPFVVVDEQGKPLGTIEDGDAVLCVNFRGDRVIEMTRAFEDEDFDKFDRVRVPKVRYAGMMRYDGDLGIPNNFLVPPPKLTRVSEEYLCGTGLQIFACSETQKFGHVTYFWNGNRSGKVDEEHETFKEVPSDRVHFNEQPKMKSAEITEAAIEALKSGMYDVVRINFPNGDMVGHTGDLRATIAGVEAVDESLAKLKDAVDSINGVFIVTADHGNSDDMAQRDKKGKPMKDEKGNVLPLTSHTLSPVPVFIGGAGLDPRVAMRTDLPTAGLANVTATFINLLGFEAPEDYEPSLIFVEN
Sequence of Phosphoglycerate kinase, glycosomal (Trypanosoma brucei brucei) (P07378 whole entry, looked up): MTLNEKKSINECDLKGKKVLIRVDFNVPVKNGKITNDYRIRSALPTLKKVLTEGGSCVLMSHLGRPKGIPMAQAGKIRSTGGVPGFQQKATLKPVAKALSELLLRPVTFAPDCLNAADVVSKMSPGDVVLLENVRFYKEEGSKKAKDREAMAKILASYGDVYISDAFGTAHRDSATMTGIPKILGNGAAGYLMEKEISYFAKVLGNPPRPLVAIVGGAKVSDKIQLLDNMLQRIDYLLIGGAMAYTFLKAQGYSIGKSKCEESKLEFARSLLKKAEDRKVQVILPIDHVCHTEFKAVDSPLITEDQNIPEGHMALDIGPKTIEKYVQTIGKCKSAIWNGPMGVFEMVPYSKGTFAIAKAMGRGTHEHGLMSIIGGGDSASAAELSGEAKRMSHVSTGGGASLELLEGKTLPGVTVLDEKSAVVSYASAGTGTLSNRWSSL
Sequence of Thyrotropin-releasing hormone receptor (Homo sapiens) (P34981 whole entry, looked up): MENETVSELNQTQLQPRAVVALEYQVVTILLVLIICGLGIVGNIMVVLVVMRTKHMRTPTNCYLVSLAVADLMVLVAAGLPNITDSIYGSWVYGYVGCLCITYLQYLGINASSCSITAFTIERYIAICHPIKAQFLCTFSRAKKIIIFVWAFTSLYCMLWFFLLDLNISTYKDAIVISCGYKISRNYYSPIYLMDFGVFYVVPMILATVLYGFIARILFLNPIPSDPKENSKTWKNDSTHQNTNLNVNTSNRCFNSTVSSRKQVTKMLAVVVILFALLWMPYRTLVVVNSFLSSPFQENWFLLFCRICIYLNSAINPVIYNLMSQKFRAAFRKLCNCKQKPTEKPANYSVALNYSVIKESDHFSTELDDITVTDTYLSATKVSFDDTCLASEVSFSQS
Sequence of Peptidyl-prolyl cis-trans isomerase NIMA-interacting 1 (Homo sapiens) (Q13526 whole entry, looked up): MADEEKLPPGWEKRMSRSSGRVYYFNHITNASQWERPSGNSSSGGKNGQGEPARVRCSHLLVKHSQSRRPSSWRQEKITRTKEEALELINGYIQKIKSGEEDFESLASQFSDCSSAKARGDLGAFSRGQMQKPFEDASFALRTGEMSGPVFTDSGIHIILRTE
Sequence of Thioredoxin reductase 1, cytoplasmic (Rattus norvegicus) (O89049 whole entry, looked up): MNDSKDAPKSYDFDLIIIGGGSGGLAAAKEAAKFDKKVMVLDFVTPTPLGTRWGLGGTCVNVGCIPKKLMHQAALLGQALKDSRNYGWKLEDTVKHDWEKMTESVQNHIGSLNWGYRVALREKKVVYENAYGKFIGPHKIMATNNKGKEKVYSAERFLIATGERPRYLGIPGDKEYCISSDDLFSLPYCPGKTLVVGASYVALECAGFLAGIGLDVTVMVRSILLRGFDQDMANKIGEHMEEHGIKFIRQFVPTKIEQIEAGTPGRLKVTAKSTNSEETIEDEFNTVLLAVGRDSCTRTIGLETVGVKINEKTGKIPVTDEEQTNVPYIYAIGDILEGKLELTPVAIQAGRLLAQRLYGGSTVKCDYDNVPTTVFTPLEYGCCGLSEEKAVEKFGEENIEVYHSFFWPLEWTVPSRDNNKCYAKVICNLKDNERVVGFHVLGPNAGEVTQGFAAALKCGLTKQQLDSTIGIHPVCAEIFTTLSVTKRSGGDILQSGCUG
Sequence of Methanococcus maripaludis chaperonin (MmCpn) (Q6LX38 1-543): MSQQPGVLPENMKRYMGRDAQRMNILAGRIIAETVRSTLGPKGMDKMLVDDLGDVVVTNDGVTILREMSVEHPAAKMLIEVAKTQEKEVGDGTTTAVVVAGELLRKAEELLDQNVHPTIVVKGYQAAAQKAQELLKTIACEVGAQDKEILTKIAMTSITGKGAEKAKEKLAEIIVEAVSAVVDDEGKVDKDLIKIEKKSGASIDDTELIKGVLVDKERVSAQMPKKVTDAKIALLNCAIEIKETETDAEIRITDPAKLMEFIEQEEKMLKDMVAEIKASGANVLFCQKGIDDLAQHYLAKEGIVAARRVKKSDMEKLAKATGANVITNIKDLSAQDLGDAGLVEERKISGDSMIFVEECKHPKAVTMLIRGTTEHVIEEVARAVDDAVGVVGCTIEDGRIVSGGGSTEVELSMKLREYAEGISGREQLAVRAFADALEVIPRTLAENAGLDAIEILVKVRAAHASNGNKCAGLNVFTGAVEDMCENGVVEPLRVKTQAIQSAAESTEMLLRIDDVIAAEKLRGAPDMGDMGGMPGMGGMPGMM

On to `CC(=O)N1CCN(c2ccc(OC[C@H]3CO[C@](Cn4ccnc4)(c4ccc(Cl)cc4Cl)O3)cc2)CC1`, for which the result in experiment [1], in experiment [3], in [5] and in experiment [7] was inactive. The Potency result in experiment [2], in [4], in experiment [6], in experiment [8] and in experiment [9] was “inactive” each time.
On to `CNC[C@H](O)c1ccc(O)c(O)c1`, for which the Potency entry in experiment [10], in [12], in [13], in [4], in experiment [17] and in experiment [6] was “inactive” throughout. The Potency result in [9] and in experiment [18] was “inactive” in each case. Further, the compound was classed as inactive in experiment [1], in experiment [3], in experiment [14], in [15], in experiment [5] and in experiment [7]. Besides, the Potency in experiment [11] is 10.6 µM (active). In addition, the activation in [16] is 0.875% (inactive). In experiment [17], the viability change was determined as 3.45%.
For `Cc1c(OCC(F)(F)F)ccnc1CS(=O)c1nc2ccccc2[nH]1` (configuration not stated), the compound was classed as inactive in experiment [1], in [3], in experiment [14], in experiment [19], in experiment [15] and in experiment [5]. Moreover, the call in experiment [7] was inactive. In addition, the Potency result in experiment [2], in experiment [11], in experiment [4], in experiment [20], in experiment [6] and in [8] was “inactive” in each case. In addition, the Potency entry in [9] and in [18] was “inactive” throughout. Moreover, the activation in experiment [16] is 4.38% (inactive).
Regarding `CN(C)CCCC1(c2ccc(F)cc2)OCc2cc(C#N)ccc21` (configuration not stated), the Potency entry in [10], in experiment [2], in [11], in [12], in experiment [13] and in experiment [4] was “inactive” in each case. The Potency entry in [17], in [6], in [8], in experiment [9] and in experiment [18] was “inactive” each time. The outcome in [1], in experiment [3], in [19], in experiment [5] and in [7] was inactive. In addition, the activation in experiment [16] was 3.31% (inactive). The same compound displayed a viability change in [17] of 6.56%.
In the case of `C[C@H](Cc1ccc(O)c(O)c1)[C@@H](C)Cc1ccc(O)c(O)c1`, the compound was called inactive in [1], in [3], in experiment [14] and in [5]. Also, the Potency is 9.47 µM (active) in [2]; 0.752 µM (active) in experiment [11]; 25.1 µM (active) and 23.8 µM (active) in experiment [12]; 31.6 µM (active) in experiment [13]. Also, the Potency entry in [20], in [6], in [8] and in experiment [9] was “inactive” throughout.
Regarding `C[C@@H](N)C1CCC(C(=O)Nc2ccncc2)CC1` (some centres not stated), the Potency entry in [10], in [2], in experiment [11], in [12], in experiment [13] and in experiment [4] was “inactive” throughout. Further, the Potency entry in experiment [20], in experiment [17], in experiment [6], in experiment [8], in [9] and in [18] was “inactive” throughout. The result in [1], in experiment [3], in experiment [14], in [19], in experiment [5] and in experiment [7] was inactive. The activation in experiment [16] was 1.06% (inactive). Also, in experiment [17], the viability change stood at 2.27%.
